The text below walks through data of PubChem BioAssay (NCATS).

“And” between values parts separate entries of the source, which are not always exact repeats. Equal values may be shown once. Inconclusive results are not listed. The source made the active and inactive calls. Unless noted, calls come from the whole dose curve; as a rule, active = well fitted curve in the direction sought with a large enough effect; inconclusive = small, poorly fitted or top-dose-only effect, or another doubt; inactive = no such curve, though single readings can be large; an effect the other way counts as inactive or inconclusive.

Assay [1] has as its target Alpha-galactosidase A (Homo sapiens) (UniProt P06280). Briefly: Counterscreen for Glucocerebrosidase Inhibitors: qHTS Assay for Human alpha-Galactosidase at pH 4.5 (AID 992). Note: 0% is about no effect. A digest of the protocol:
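Concentration-response curves (0.7 nM to 77 uM final) were modeled with the Hill equation to give AC50. Reactions: 2 nM enzyme, 80 uM fluorogenic alpha-galactoside, pH 4.5 citric acid buffer, 20 min, room temperature.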

The target of assay [2] is alpha-glucosidase (Oryza sativa, rice) (UniProt Q653V4). The experiment in a line: Counterscreen for Glucocerebrosidase Inhibitors: qHTS Assay for Rice alpha-Glucosidase at pH 5.0 (AID 997).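 Note: 0% = full activity with enzyme and -100% = basal without enzyme.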 A digest of the protocol: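 Rice alpha-glucosidase (4 nM final) with 400 uM 4-methylumbelliferyl-alpha-D-glucopyranoside in citrate buffer pH 5.0, 20 min at room temperature, stopped at pH 10; fluorescence 365/440 nm, compounds 0.7 nM–77 uM, AC50 from Hill fits.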
A general note: The purpose of a counterscreen is to sort out artefacts and off-target activity.

Assay [3] in a line: Validation of Assay for Modulators of Lamin A Splicing (AID 1459; active = well fitted curve in the direction sought with a large enough effect in the signal ratio; the % refers to the signal ratio;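 note: cells exposed to compound for two days before reading; 0% is about no effect; ratio rise marks activators and ratio drop marks inhibitors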). A digest of the protocol: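 Splicing correction read as GFP (500-530 nm) over DsRed2 (575-640 nm) object intensity after 48 h compound exposure of reporter HeLa S3 clones (600 cells/well, 2% FBS medium); ancitabine and cycloheximide titrations, 0.5% DMSO as vehicle.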
The target of assay [4] is DNA repair nuclease/redox regulator APEX1 (Homo sapiens) (UniProt P27695). Briefly: qHTS Validation Assay for Inhibitors of the Human Apurinic/apyrimidinic Endonuclease 1 (APE1) (AID 1705;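 note: TAMRA fluorescence gain over two minutes as APE1 cuts a quenched THF abasic duplex; % is set by controls: 0 for no effect and ±100 for the full control effect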). A digest of the protocol: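 Activity read as rising fluorescence (598 nm emission, 525 nm excitation) from incision of a TAMRA/BHQ-2 duplex carrying a THF abasic site (50 nM). Compound and enzyme sat 15 min at RT before substrate start; signal change between first and third 60-s reads.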
DNA repair nuclease/redox regulator APEX1 (Homo sapiens), sequence (P27695 whole entry, looked up): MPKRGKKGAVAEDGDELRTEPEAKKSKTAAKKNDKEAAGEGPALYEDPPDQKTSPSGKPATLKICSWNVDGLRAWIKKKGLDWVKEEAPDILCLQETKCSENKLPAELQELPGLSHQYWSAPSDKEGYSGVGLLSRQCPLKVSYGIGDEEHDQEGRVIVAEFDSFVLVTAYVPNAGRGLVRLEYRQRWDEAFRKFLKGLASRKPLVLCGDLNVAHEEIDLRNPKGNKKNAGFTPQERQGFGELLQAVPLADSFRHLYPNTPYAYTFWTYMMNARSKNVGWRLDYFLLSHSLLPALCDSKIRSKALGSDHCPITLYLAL

A short description of assay [5]: Counterscreen for APE1 Inhibitors: Fluorescent Dye Displacement Validation Assay (AID 1707).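 Note: plate controls were ThO with dsDNA and no compound for no effect and ThO without dsDNA for full effect.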 A digest of the protocol: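 Assay buffer: Tris-HCl pH7.5 with 50mM NaCl, 2 mM MgCl2, 0.01% Tween-20. Dye 250 nM, duplex 50 nM final. Readout: decrease in ThO endpoint fluorescence, 480 nm excitation, 540 nm emission.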
The nature of assay [6]: qHTS for differential inhibitors of proliferation of Plasmodium falciparum line 7G8 (AID 1815;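 note: parasite growth measured after three days of incubation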; note: potency is the fitted concentration of half-maximal effect;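 for activity change, negative = inhibition: plate controls were vehicle wells for no effect and reference inhibitor wells for full effect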). (In general: Quantitative high-throughput screening tests each substance at several concentrations.)
Assay [7] in a line: qHTS for differential inhibitors of proliferation of Plasmodium falciparum line GB4 (AID 1816).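 For activity change, negative = inhibition: 0% = vehicle DMSO and -100% = reference inhibitor.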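 Note: parasite growth measured after 72 h incubation.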 Note: potency is the fitted concentration of half-maximal effect. Conditions: Potency: Plasmodium falciparum GB4 proliferation inhibition.
A short description of assay [8]: qHTS for differential inhibitors of proliferation of Plasmodium falciparum line 3D7 (AID 1876). Note: potency is the fitted concentration of half-maximal effect.
Assay [9] is described as follows: qHTS for differential inhibitors of proliferation of Plasmodium falciparum line D10 (AID 1877).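 For activity change, negative = inhibition: plate controls were vehicle wells for no effect and reference inhibitor wells for full effect.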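 Note: parasites grown with compound for 72 h before DNA staining.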 Note: potency is the fitted concentration of half-maximal effect.
Assay [10] is described as follows: qHTS for differential inhibitors of proliferation of Plasmodium falciparum line HB3 (AID 1886).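 For activity change, negative = inhibition: plate controls were vehicle for no effect and reference inhibitor for full effect.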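 Note: parasites grown with compound for 72 h before SYBR Green readout.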 Note: potency is the fitted concentration of half-maximal effect. Conditions: Potency: Plasmodium falciparum HB3 proliferation inhibition.
A short description of assay [11]: qHTS Assay for Modulators of Human Peripheral Myelin Protein 22 (PMP22) Expression/Activity (AID 1967; active = well fitted curve in the direction sought with a large enough effect in the signal ratio; the % refers to the signal ratio;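 note: 0% = untreated cells and 100% end not stated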). A digest of the protocol:
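Readout is the corrected green/red luminescence ratio after 24 h compound exposure, normalised to untreated cells (0%). Engineered MSC80 mouse Schwann cells express green luciferase from the mouse Pmp22 promoter and red luciferase from EF-alpha as internal control.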

Assay [12] addresses ATP-dependent DNA helicase Q1 (Homo sapiens) (UniProt P46063). Briefly: qHTS Validation Assay for Inhibitors of RecQ-Like Dna Helicase 1 (RECQ1) (AID 2353).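 Note: plate controls were DMSO vehicle for no effect and enzyme-free control for full effect.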 The method in brief:
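50 nM RECQ1T1 preincubated 15 min with compound in Tris pH 8.0 buffer with MgCl2, DTT, Tween-20 and 2.5 ug/ml poly(dI-dC); started with 200 nM TAMRA/BHQ-2 forked duplex and 2 mM ATP. Unwinding read as fluorescence (525/598 nm), two reads 2 h apart.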

Assay [13] is described as follows: qHTS Assay for Lipid Storage Modulators (AID 1519; calls by dose curve; for activity change, negative = inhibition: % is set by controls: 0 for no effect and ±100 for the full control effect). Conditions: Drosophila S3 cells, BODIPY lipid droplet/cell ratio, laser cytometry, cells loaded with oleic acid. A digest of the protocol: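 Cells seeded at 5,000 per well were treated with compounds over a concentration series and loaded with oleic acid (400 uM, as added). Lipid droplet fluorescence (488 nm excitation, 500-530 nm channel) was read by laser-scanning cytometry and normalized to 20 uM Triacsin C.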

Assay [14] can be described thus: qHTS for differential inhibitors of proliferation of Plasmodium falciparum line W2 (AID 1883).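 Note: potency is the fitted concentration of half-maximal effect; parasites grown with compound for 72 h before lysis and staining.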 Conditions: Potency: Plasmodium falciparum W2 proliferation inhibition.
The target in assay [15] is Ferritin light chain (Equus caballus) (UniProt P02791). Briefly: qHTS Validation Assay for Identification of Novel General Anesthetics (AID 2323). Note: % is set by controls: 0 for no effect and ±100 for the full control effect. The method in brief: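 Competitive displacement of the profluorescent anesthetic 1-AMA (50% saturated, PBS) from 10 uM apoferritin, 10 min, room temperature. Activity is normalized 380/535 nm fluorescence; concentration-response fitted with a four-parameter Hill equation.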
Ferritin light chain (Equus caballus), sequence (P02791 2-175 limits assumed): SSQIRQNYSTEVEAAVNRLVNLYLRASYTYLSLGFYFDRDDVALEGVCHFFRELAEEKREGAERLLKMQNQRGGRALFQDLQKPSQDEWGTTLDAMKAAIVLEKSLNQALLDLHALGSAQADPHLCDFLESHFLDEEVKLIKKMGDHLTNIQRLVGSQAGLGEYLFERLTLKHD

Assay [16] in a line: Cell Viability - LYMP2-026 (AID 989). Note: % is set by controls: 0 for no effect and ±100 for the full control effect; nearly all actives have a fitted effect of over 50% in size. A digest of the protocol: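 Human lymphoblastoid LYMP2-026 cells, 2500/well, exposed to compound 24 h at 37 C in complete medium. Viability as intracellular ATP by CellTiter-Glo luminescence; AC50 from Hill fits of qHTS concentration-response.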
[17] abbreviates: measured here: cell count channel max response.
Where [18] appears, read: measured here: lipid channel max response.

Alpha-galactosidase A (Homo sapiens), sequence (P06280 whole entry, looked up): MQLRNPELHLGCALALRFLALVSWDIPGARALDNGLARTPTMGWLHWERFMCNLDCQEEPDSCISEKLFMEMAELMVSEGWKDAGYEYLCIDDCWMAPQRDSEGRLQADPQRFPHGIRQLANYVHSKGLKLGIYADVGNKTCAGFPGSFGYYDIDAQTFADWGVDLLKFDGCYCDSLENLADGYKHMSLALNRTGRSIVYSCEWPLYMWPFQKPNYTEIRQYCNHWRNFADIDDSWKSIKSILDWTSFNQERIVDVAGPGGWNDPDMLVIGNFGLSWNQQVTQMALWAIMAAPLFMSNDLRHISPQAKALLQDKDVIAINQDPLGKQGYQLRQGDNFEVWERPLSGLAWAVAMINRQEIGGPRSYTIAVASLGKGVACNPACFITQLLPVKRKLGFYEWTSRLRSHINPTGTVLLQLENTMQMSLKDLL
ATP-dependent DNA helicase Q1 (Homo sapiens), sequence (P46063 whole entry, looked up): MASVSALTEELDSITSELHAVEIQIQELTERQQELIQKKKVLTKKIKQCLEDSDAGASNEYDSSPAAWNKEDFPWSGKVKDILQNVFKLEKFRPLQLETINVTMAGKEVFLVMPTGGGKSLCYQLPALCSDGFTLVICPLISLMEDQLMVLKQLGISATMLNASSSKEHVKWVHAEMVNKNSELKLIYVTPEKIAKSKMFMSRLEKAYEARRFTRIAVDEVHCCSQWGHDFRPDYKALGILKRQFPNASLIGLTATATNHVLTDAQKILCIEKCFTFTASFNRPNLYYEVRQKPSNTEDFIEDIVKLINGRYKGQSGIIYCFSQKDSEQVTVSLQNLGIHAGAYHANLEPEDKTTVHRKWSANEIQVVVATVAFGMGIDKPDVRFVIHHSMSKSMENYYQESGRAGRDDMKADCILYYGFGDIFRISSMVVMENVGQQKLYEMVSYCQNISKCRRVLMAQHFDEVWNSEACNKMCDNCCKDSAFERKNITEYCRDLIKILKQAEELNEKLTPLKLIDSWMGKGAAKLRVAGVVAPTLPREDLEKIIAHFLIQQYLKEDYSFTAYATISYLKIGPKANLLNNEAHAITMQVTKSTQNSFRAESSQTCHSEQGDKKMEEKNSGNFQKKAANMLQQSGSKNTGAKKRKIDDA

As to `CCN(CC)CCNC(=O)c1cc(Cl)c(N)cc1OC`, the molecule was called inactive in assay [1], in assay [2], in [3] and in [11]. Moreover, the Potency result in assay [4], in assay [5], in assay [6], in assay [7], in [8] and in assay [9] was “inactive” each time. Further, the Potency entry in assay [10] and in assay [12] was “inactive” each time.

As to `CCN(CC)CCOC(=O)C1(C2CCCCC2)CCCCC1`, the call in assay [1], in assay [2], in assay [3] and in assay [15] was inactive. For the same molecule, the activity change, negative = inhibition was -3.18% (inactive) in [13] (at 25.7 µM (top of the series)); 4.04% (inactive) and 0.569% (inactive) in assay [13] (at 57.5 µM (top of the series)). In addition, the max response in assay [13] (setting [17]) was 0.165% and 5.59% and 10.8%; in assay [13] (setting [18]), -2.15% and 9.9% and 9.37%. Further, the Potency entry in assay [4], in assay [5] and in [12] was “inactive” each time. In addition, the Potency in [6] is 8.91 µM (active); in assay [7], 14.1 µM (active); in [9], 15.8 µM (active); in assay [14], 5.62 µM (active); in assay [10], 12.6 µM (active).

Regarding `O=C(Oc1ccccc1C(=O)O)c1ccccc1O`, the activity change, negative = inhibition in assay [13] (at 57.5 µM (top of the series)) is 4.87% (inactive). The max response is -1.82% in assay [13] (setting [17]) and 6.63% in [13] (setting [18]).

For the molecule `COC(=O)C1=C(C)NC(C)=C(C(=O)OC)C1c1ccccc1[N+](=O)[O-]`, the Potency entry in assay [16], in assay [4], in assay [5] and in [12] was “inactive” throughout. The call in assay [1], in assay [2], in assay [3] and in assay [15] was inactive.

As to `OCc1cc(C(O)CNCCCCCCOCCCCc2ccccc2)ccc1O` (configuration not stated), the molecule was called inactive in assay [1], in [2] and in assay [3]. In [13] (at 57.5 µM (top of the series)), the activity change, negative = inhibition is -1.85% (inactive). Also, the max response in [13] (setting [17]) stood at 12.8%; in assay [13] (setting [18]) it was 10.1%. Besides, the Potency entry in assay [4], in assay [5] and in assay [12] was “inactive” throughout. Also, the Potency in [6] was 8.91 µM (active); in [7] it was 8.91 µM (active); in [8], 8.91 µM (active); in [9], 12.6 µM (active); in [14], 7.08 µM (active); in assay [10] it was 10 µM (active).

In the case of `O=C1N=C(O)CN1/N=C/c1ccc(-c2ccc([N+](=O)[O-])cc2)o1`, in assay [3], the call was inactive. Moreover, the Potency entry in assay [4] and in assay [12] was “inactive” each time. In addition, the Potency in assay [8] was 11.2 µM (active); in assay [14], 7.08 µM (active).

As for `O=C(O)c1ccccc1O`, the activity change, negative = inhibition in [13] (at 57.5 µM (top of the series)) was 9.55% (inactive). For the same molecule, the figures for the max response in assay [13] (setting [17]) and in assay [13] (setting [18]) were 11.4% and 27.4%, respectively.

As to `OC[C@H]1O[C@@H](O[C@@H]2[C@@H](CO)O[C@](O)(CO)[C@H]2O)[C@H](O)[C@@H](O)[C@H]1O`, the activity change, negative = inhibition in [13] (at 57.5 µM (top of the series)) is -5.86% (inactive). The max response is -20.2% in [13] (setting [17]) and -24.3% in assay [13] (setting [18]).

Consider `COc1ccc(Cl)cc1C(=O)NCCc1ccc(S(=O)(=O)NC(=O)NC2CCCCC2)cc1`, for which the molecule was called inactive in assay [1], in [2], in assay [3] and in [15]. For the same molecule, the activity change, negative = inhibition in [13] (at 25.7 µM (top of the series)) was 1.56% (inactive); in [13] (at 57.5 µM (top of the series)), 12.5% (inactive) and -0.0195% (inactive). The max response in assay [13] (setting [17]) was 8.8% and 2.97% and -31.1%; in assay [13] (setting [18]) it was 12.4% and 18.9% and -32.5%. Besides, the Potency entry in assay [4], in assay [5], in assay [7], in [8], in [9] and in [10] was “inactive” in each case. Also, in assay [12], the Potency result is “inactive”.

Regarding `CC(C)(C(=O)O)c1ccc(C(O)CCCN2CCC(C(O)(c3ccccc3)c3ccccc3)CC2)cc1` (configuration not stated), the result in assay [3] and in [11] was inactive. Besides, the activity change, negative = inhibition in assay [13] (at 57.5 µM (top of the series)) was 2.57% (inactive) and -0.0758% (inactive). In addition, the max response in assay [13] (setting [17]) was 23% and -17.7%; in assay [13] (setting [18]) it was 28% and -18.6%. In addition, the Potency result in assay [5], in [6], in assay [7], in [8], in assay [9] and in assay [10] was “inactive” each time. Besides, in assay [12], the Potency result was “inactive”.
